Measurements reported in PubChem BioAssay AID2013 (Sanford-Burnham Center for Chemical Genomics, 2009).
Among all 290,000 compounds or so, about 370 (0.13%) were called active. The sample holds actives, similar compounds and a random draw of the others, so the mix is not that of the screen.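 How the source made its calls: active means spots per cell inhibited over 60%, with over 100 cells counted and total cytoplasm intensity under 500,000; inconclusive means wells with under 100 cells, flagged as likely toxic; inactive means the rest.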 Measured potencies and affinities stand elsewhere.

molecular target: G-protein coupled receptor 55 (Homo sapiens) (UniProt Q9Y2T6); assay: inhibition of LPI-stimulated GPR55 beta-arrestin translocation – imaging, U2OS, beta-arrestin-GFP, LPI agonist, primary screen (AID 2013); conditions: LPI antagonism, at 10 µM, active compounds read high;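 further: U2OS cells stably carrying GPR55 and arrestin-GFP stimulated by 5 µM LPI near EC80; imaged beta-arrestin-GFP aggregate spots per cell after agonist stimulation; plate controls were LPI-stimulated DMSO wells for no effect and DMSO wells without LPI for full effect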
Sequence (Q9Y2T6 whole entry, looked up): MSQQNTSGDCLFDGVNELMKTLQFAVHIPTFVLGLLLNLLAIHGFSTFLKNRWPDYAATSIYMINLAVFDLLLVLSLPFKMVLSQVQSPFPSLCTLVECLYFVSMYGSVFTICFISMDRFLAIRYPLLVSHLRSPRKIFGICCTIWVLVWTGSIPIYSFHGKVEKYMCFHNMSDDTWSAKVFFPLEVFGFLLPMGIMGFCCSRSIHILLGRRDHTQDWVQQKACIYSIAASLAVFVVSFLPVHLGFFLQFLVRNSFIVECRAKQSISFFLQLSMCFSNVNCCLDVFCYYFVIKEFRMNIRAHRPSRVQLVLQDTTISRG

inhibition, active:
N#C/C(=C\c1ccc(N2CCOCC2)o1)C(=O)N1CCOCC1 100%, CC(C(=O)Nc1ccccc1Oc1ccccc1)c1ccccc1 (stereo unspecified) 83.2%, Fc1ccc(-c2n[nH]c(=S)c3ccccc23)cc1 98%, CCOC(=O)C(C)(C)N(Cc1cccc(C)c1)S(=O)(=O)c1ccc(Cl)c([N+](=O)[O-])c1 73.8%, N#Cc1c(N)nc2c(c1-c1cccc(O)c1)CCCCCC2 76%, CC(C)(C)c1ccc(S(=O)(=O)Nc2ccc(Cc3ccncc3)cc2)cc1 80.2%

inhibition, inactive:
COC(=O)c1sc(NC(=O)c2c(F)cccc2F)c(C#N)c1C -4.7%, C/C(=N\Nc1ccc(Cl)c(C(=O)O)c1)c1cccc2ccccc12 -3.2%, Cc1nc(N2CCN(S(=O)(=O)c3ccccc3)CC2)c2c3c(sc2n1)CC(C)CC3 (stereo unspecified) 14.2%, c1ccc2c(-c3ccncc3)c[nH]c2c1 -22.9%, CCOC(=O)c1c(NC(=O)C2=C(C)NC(=S)NC2c2ccccc2C(F)(F)F)sc(C)c1C (stereo unspecified) 5.6%, COC(=O)C1CCN(C2=C(NS(=O)(=O)c3ccc(Cl)cc3)C(=O)c3ccccc3C2=O)CC1 2%, O=C(COc1cccc(C(F)(F)F)c1)N1CCN(c2ccc(O)cc2)CC1 -7.2%, O=C(O)Cn1ncn(-c2ccc(OC(F)(F)F)cc2)c1=O 4.9%, COc1cccc(Nc2cc(C)c3ccccc3n2)c1 6.5%, Cc1nonc1NC(=O)CSc1nnc(N)s1 -5.8%, COC(=O)c1cccc(NC(=O)CSc2nc3cccnc3n2C)c1 16.9%, COc1ccc(Br)cc1S(=O)(=O)n1ccnc1 3.5%, Cc1csc(NC(=O)c2cccc(S(=O)(=O)N3CCN(C)CC3)c2)n1 5%, Cc1ccc(/C=C/C(=O)O)cc1S(=O)(=O)N1CCCc2ccccc21 9.5%, O=C(CSc1ccccc1C(=O)N1CCCCC1)NCC1CCCCC1 15.6%, O=[N+]([O-])c1c(Nc2ccccc2O)cc(Cl)c2nonc12 -4%, COc1ccc(-c2oc(/N=C/N3CCCC3)c(C#N)c2-c2ccc(OC)cc2)cc1 14.8%, CCOC(=O)/C(C#N)=C/c1cn(CCC(=O)O)nc1-c1cccc(Br)c1 1.6%, CCOC(=O)c1cc(C#N)c(Oc2ccccc2OC)nc1-c1ccccc1 18.2%, Cc1nc(COc2ccc(C(=O)Nc3ccccc3N3CCOCC3)cc2)cs1 2.8%, Cc1ccc(-c2cc(C(=O)Nc3ccc(S(=O)(=O)Nc4cc(C)on4)cc3)c3ccccc3n2)c(C)c1 32.5%, CC(C)CCNCC(O)CON=C1c2ccccc2-c2ccccc21 (stereo unspecified) 35%, CCCCCn1c(C(Cc2ccccc2)NC(=O)COC)nc2ccccc21 (stereo unspecified) 25.9%, Brc1ccc(-c2nnc(Cc3ccccc3)o2)cc1 -5.2%, CC(C)N=C(NS(=O)(=O)c1ccccc1)C(Cl)(Cl)Cl 52.5%, COc1cc2nc(SCC(N)=O)n(CCC3=CCCCC3)c(=O)c2cc1OC -6.5%, Cc1ccc(C(=O)Nc2ccccc2N2CCCC2)cc1 -6.2%, CCOC(=O)c1cc(C#N)c(Oc2cccc(C(F)(F)F)c2)nc1-c1ccccc1 10%, CN(C)c1ccc(C2(c3ccc(N(C)C)cc3)OC(=O)c3cc(N)ccc32)cc1 6.1%, CC(C)Sc1cc(N2CCCC2)nc(-c2ccccc2Cl)n1 7.8%, Cc1cc2c(cc1S(=O)(=O)Nc1cccc(F)c1)n(C)c(=O)c(=O)n2C -13.1%, C=CC(=O)NCCCc1cc(C(C)(C)C)c(O)c(C(C)(C)C)c1 8.3%, C/C(=C\c1ccccc1)C(=O)NCCCn1ccnc1 9.4%, Cc1cc(SCc2ccc(Br)cc2)nc(=O)[nH]1 -5.2%, Cc1cc(=O)oc2cc(OCC(=O)N3CCN(c4ccccc4)CC3)c(Cl)cc12 6.4%, Cc1cc(/C=C2\SC(=O)N(C)C2=O)c(C)n1-c1ccc(S(N)(=O)=O)cc1 5%, COCCNC(=S)N(CCc1c(C)[nH]c2ccc(Cl)cc12)Cc1cccs1 21.1%, CC(=O)/C(=C\N(C)C)Sc1ccc(Cl)cc1 0.6%, CCn1ncc(C(=O)Nc2cccc(Cl)c2)c1C 3.9%, N#CC(c1ccccn1)c1ncc(C(F)(F)F)cc1Cl (stereo unspecified) 3.6%, CN(Cc1ccccc1)C(=O)CCC1CCN(C(=O)CC2=CCCCC2)CC1 0.7%, COC(=O)c1c(C(C)=O)c(C)n(C)c1C 9.9%, CC1(C)Cc2ccccc2-c2nc3ccccc3c(=O)n21 0.3%, CCCCC(NC(C)=O)c1nc2ccccc2n1CCCC (stereo unspecified) 7.3%, CC(=O)Nc1nc(-c2ccc(Cl)cc2)ns1 9.6%, CC1(C)CC(=O)C2=C(C1)N(c1cccc(O)c1)C1=C(C2)C(=O)CC(C)(C)C1 28.2%, COc1ccc(N2C(=O)S[C@@H]3CS(=O)(=O)C[C@@H]32)cc1 14.8%, O=C(/C=C/c1ccco1)NC(=S)Nc1ccccc1N1CCCC1 23%, O=C(Nc1ccc(F)cc1)c1ccccc1Oc1ccc(C(F)(F)F)cc1[N+](=O)[O-] 24.3%, c1ccc(-c2noc(CSc3nnc(Cc4cccs4)n3-c3ccccc3)n2)cc1 0.4%, O=C(NCc1ccccn1)c1ccc(CNS(=O)(=O)c2cccc(C(F)(F)F)c2)cc1 3.1%, CCOC(=O)c1sc(NC(=O)CSc2ncn(-c3ccccc3)n2)nc1C 14.4%, COC(=O)c1ccc2c(c1)C(C)(C)C(/C=C/c1ccccc1O)=[N+]2C 11.5%, CCCc1ccc(Oc2c(-c3ccc(O)c(C)c3O)n[nH]c2C)cc1 1%, CC[C@H](C)[C@@H](NC(=O)O[C@@H]1C(=O)c2cc(Br)ccc2O[C@H]1c1ccc2c(c1)OCO2)C(=O)OC -3.7%, CCCCN(CC)C(=O)CSc1nc2c(sc(=S)n2-c2ccc(OCC)cc2)c(=O)[nH]1 6.8%, COc1cc(NC(=O)CN2C(=O)CN(C)C2=O)c(C)cc1[N+](=O)[O-] 10.3%, Cc1cc(/C=N/Nc2ccc([N+](=O)[O-])cn2)c(C)n1-c1ccccc1 13.4%, COc1cc(NC(=O)c2cc(C)no2)cc(OC)c1OC 3.4%, Cn1cc([C@@H]2C[C@H]3CN(C4CCCC4)C(=O)[C@]34CCCN24)c(-c2ccccc2)n1 -0.1%, Cn1c(-c2sccc2OCc2ccccc2)n[nH]c1=S 6.8%, CCCN1C2CCCC1CC(NC(=O)c1cc(OC)cc(OC)c1)C2 (stereo unspecified) 4.9%, CCCC(=O)Nc1nc(C)c(C(C)=O)s1 -16%, CCc1ccc2c(c1)cc(CN(C(=S)Nc1ccccc1C)C1CC1)c1nnnn12 -0.7%, CC(=O)N(C(C)=O)c1nc(-c2ccccc2)cn1/N=C/c1ccccc1 7.8%, CCOC(=O)C1=C(C)NC(=O)NC1c1ccccc1Cl (stereo unspecified) 14%, Cc1cc(SCC(=O)N/N=C/c2ccc(O)cc2O)nc2ccccc12 13.8%, O=C(Nc1ccnn1C1CCN(Cc2cc3ccccc3[nH]2)CC1)C1CCOC1 (stereo unspecified) 1.9%, O=C(CSc1ncccn1)N1CCN(S(=O)(=O)c2ccccc2)CC1 9.7%, CCOC(=O)N1CCN(Cc2nc3c(c(=O)n(C)c(=O)n3C)n2CCC(C)C)CC1 -1.3%, COCCCNC(=O)c1ccccc1-c1cc(C)no1 -3.6%, COc1ccc(C(=O)N(CCCO)C(C)C(=O)NC2CCCCC2)cc1OC (stereo unspecified) -11.9%, Cc1ccc(CN2CCN(/N=C/C(Br)=C\c3ccccc3)CC2)cc1 -12%, CCCNC(=O)c1nnsc1S(=O)(=O)c1ccc(Cl)cc1 31.8%, CCOC(=O)c1c(NC(=O)C2=C(C)NC(=S)NC2c2ccc(F)cc2F)sc(C)c1C (stereo unspecified) 10%, COc1cccc(NC(=O)CN(C)CC(=O)Nc2cccc(C(F)(F)F)c2)c1 -8.3%, O=C(Nc1ccc(F)cc1)NC1(C(=O)NCc2ccco2)CCCCC1 5.6%, COCCn1nnnc1CN1C2CCCC1CC(NC(C)=O)C2 (stereo unspecified) 0.2%, Cc1c(Nc2cc(N3CCOCC3)c3nonc3c2[N+](=O)[O-])c(=O)n(-c2ccccc2)n1C 18.1%, COc1cc(S(=O)(=O)NC2CCCC2)c(OC)cc1Cl -2.6%, COc1ccc(OC)c(CNc2c(C=O)c(=O)[nH]c3ccccc23)c1 1.2%, Cc1cc(C)nc(NS(=O)(=O)c2ccc(NC(=O)C3CC3)cc2)n1 0%, Cc1ccccc1CC(=O)N1CCN(C(=O)C2CCCO2)CC1 (stereo unspecified) 10.1%, O=C(O)c1cccc(COc2ccccc2Cl)c1 4.2%, O=C(NC1CCCCC1)C(c1ccco1)N(C(=O)C(F)(F)F)C1CC1 (stereo unspecified) -2.5%, NC(=O)c1ccc[n+](CC(=O)c2ccc(Br)cc2)c1 9.5%, Cc1cc(C)c(C(=O)Nc2ccc(S(=O)(=O)Nc3onc(C)c3C)cc2)c(C)c1 4.6%, COc1ccc(S(=O)(=O)Nc2ccc(S(=O)(=O)Nc3ccc(F)cc3)cc2)cc1C 17.8%, Cc1c(N=Cc2c(O)n(C)c(=O)c3ccccc23)c(=O)n(-c2ccccc2)n1C 1.5%, Cc1ccc(-c2c3c(=O)n(C)c(=O)n(C)c3cn2N2CCOCC2)cc1 -4%
